Screening data (PubChem)
ELG1 DNA repair – inhibitors of ELG1-dependent DNA repair in HEK293T cells | HEK293T ELG1-luciferase reporter, luminescence, 16 h; DNA damage induced by 5-fluorouridine | Potency, µM (titrated, usually from 46.1 µM), most hits filed as inhibitors | 330,000 tested, 2.3% active | AID 504467; also: nearly all actives have a fitted effect of over 55% in size
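Step one: seed 2,000 cells per well. Step two: pin-transfer compound or DMSO alongside 5-fluorouridine. Step three: incubate 16 hr, 37 °C, 5% CO2. Step four: add ONE-Glo, wait 30 min, read luminescence.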
NPC1 promoter act – activators of NPC1 promoter. Huh7 NPC1 promoter luciferase reporter, 24 h. Potency, µM (titrated, usually from 9.22 µM), actives largely listed as activators. 320,000 tested, 2.4% active. AID 485313; also: nearly all actives have a fitted effect of over 60% in size
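Compounds in DMSO were transferred onto Huh7 NPC1-luciferase reporter cells pre-incubated 2 h; after 24 h at 37 °C, Amplite reagent was dispensed and luminescence recorded 10 min later.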
FLuc counter – counter-screen for miR-21 project: firefly luciferase inhibitors or activators | P08659 | 360,000 tested, 6.9% active | Potency, µM (series often up to 57.5 µM), usual class: inhibitors | AID 588342 | purified FLuc, Km substrates, luminescence inhibition; also: nearly all actives have a fitted effect of over 55% in size
Target sequence (P08659 whole entry, looked up): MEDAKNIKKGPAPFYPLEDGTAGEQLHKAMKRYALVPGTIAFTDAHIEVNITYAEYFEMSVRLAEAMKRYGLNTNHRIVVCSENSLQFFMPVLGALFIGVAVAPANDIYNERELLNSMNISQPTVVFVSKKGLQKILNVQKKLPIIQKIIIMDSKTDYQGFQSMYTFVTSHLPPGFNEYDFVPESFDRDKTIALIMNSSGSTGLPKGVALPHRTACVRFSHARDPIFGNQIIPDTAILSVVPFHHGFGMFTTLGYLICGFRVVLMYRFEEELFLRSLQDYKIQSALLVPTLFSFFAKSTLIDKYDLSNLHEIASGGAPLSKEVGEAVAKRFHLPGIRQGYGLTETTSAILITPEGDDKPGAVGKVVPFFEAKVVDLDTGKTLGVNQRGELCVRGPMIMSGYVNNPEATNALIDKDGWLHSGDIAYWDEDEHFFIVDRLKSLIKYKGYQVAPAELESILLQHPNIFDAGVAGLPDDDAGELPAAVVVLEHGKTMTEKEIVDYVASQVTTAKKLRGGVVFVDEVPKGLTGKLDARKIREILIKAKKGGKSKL
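Biochemical qHTS of compounds, final roughly 60 µM downward over six points, against 10 nM purified firefly luciferase using Km concentrations of substrates (10 uM D-luciferin, 10 uM ATP) in Tris acetate pH 7.5 buffer; luminescence output.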
ELG1 genotox – induces genotoxicity in HEK293T cells with luciferase-tagged ELG1. HEK293T ELG1-luciferase reporter, luminescence, 16 h. Potency, µM (doses to about 46 µM), most hits filed as activators. 330,000 tested, 1.3% active; also: nearly all actives have a fitted effect of over 60% in size
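Cells (2,000/well) expressing the ELG1-luciferase fusion are dosed by pin tool and kept 16 hr at 37 °C, 5% CO2. Signal comes from ONE-Glo luciferase reagent after 30 min at room temperature.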
Rab9 promoter act – Rab9 promoter activation. AID 485297. Potency, µM (highest dose often 9.22 µM), usual class: activators. 320,000 tested, 2.8% active. Huh7 Rab9 promoter-luciferase reporter, luminescence, 24 h; also: nearly all actives have a fitted effect of over 60% in size
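Measured in stably transfected Huh7 cells bearing a Rab9 promoter–luciferase construct: 24 h compound treatment at 37 °C, followed by luminescence detection.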
SMN2 splice enh – SMN2 splice variant enhancement. Potency, µM (top dose mostly 46.1 µM), hits mostly activators. 210,000 tested, 2.8% active. HEK293 SMN2-luciferase splicing reporter, luminescence, 30-36 h; also: nearly all actives have a fitted effect of over 55% in size
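HEK293 cells carry an SMN2 […]–luciferase reporter in which exon 7 inclusion puts luciferase in frame. Cells were plated 10-12 h before compound addition, then incubated 30-36 h at 37C. ONE-Glo luminescence was read; sodium butyrate at 4.5 mM final served as control.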
Of the large screens only hits and unclear results are named; the others gave an inactive call. Most compounds without a hit are left out; they make up all but 9.2% or so of the library. Calls follow the shape of the dose curve; as a rule, active = well fitted curve in the direction sought with a large enough effect; inconclusive = small, poorly fitted or top-dose-only effect, or another doubt; inactive = no such curve, though single readings can be large; an effect the other way counts as inactive or inconclusive.

Cc1ccccc1-n1c(O)c(/C=N/N2CCCCC2c2cccnc2)c(=O)[nH]c1=O (stereo unspecified)	none
C[C@H](CN(C)C)C(C#N)(c1ccccc1)c1ccccc1	none (no result: ELG1 DNA repair, NPC1 promoter act, FLuc counter, ELG1 genotox, Rab9 promoter act)
Cc1ccc(-c2nc3ccc(Cl)cc3n2OC(=O)N(C)C)cc1	ELG1 DNA repair inconclusive, NPC1 promoter act 3.2µM, FLuc counter inconclusive, ELG1 genotox 2.9µM, Rab9 promoter act 3.2µM
C[C@@H]1C[C@@H]([C@H](O)CC2CC(=O)NC(=O)C2)C(=O)[C@@H](C)C1	ELG1 DNA repair 0.29µM
N#CCCn1cc(C(=O)Nc2ccc([N+](=O)[O-])cc2)c(-c2ccc3c(c2)OCCO3)n1	ELG1 DNA repair inconclusive, SMN2 splice enh inconclusive
O=C(Cc1ccc([N+](=O)[O-])cc1)N1CCN(Cc2ccc3c(c2)OCO3)CC1	ELG1 DNA repair inconclusive (no result: SMN2 splice enh)
CC1=NN(c2ccc(S(=O)(=O)O)cc2C)C(=[OH+])[C@H]1N=Nc1cc(S(=O)(=O)O)ccc1C(=O)O.O.[Cr]	none (no result: ELG1 DNA repair, NPC1 promoter act, FLuc counter, ELG1 genotox, Rab9 promoter act)
Cc1ccc(/C=C2\C(=O)NC(=S)N(c3ccccc3F)C2=O)s1	ELG1 DNA repair 23µM, FLuc counter inconclusive
C=CC[C@H](CC(=O)N(CCO)Cc1ccccc1)C(=O)NC[C@H](OC(=O)[C@@H](CC=C)CC(=O)OC(C)(C)C)c1ccccc1	ELG1 DNA repair 21µM (no result: NPC1 promoter act, FLuc counter, Rab9 promoter act, SMN2 splice enh)
CCOc1ccc2nc(N=Nc3c(O)[nH]c(=S)[nH]c3=O)sc2c1	FLuc counter 19µM
C[C@@H]1CC([C@H](O)CC2CC(=O)NC(=O)C2)C(=O)[C@@H](C)C1 (stereo partly specified)	none (no result: ELG1 DNA repair, NPC1 promoter act, FLuc counter, ELG1 genotox, Rab9 promoter act)
Cc1ccc(NC(=O)c2cn(CCC#N)nc2-c2ccc3c(c2)OCCO3)c([N+](=O)[O-])c1	ELG1 DNA repair 18µM
O=S(=O)(c1ccc(F)c(F)c1F)N1CCN(c2ncnc3sccc23)CC1	ELG1 DNA repair inconclusive (no result: NPC1 promoter act, FLuc counter, Rab9 promoter act, SMN2 splice enh)
COc1ccc2c(c1)CCc1c(C(=O)Nc3c(C)nn(Cc4ccccc4C)c3C)noc1-2	FLuc counter inconclusive (no result: ELG1 DNA repair, NPC1 promoter act, ELG1 genotox, Rab9 promoter act)
O=C(Cc1ccccc1)OCC(=O)c1ccccc1	ELG1 DNA repair inconclusive, FLuc counter 6.7µM (no result: SMN2 splice enh)
CCNCC(O)c1cccc(O)c1 (stereo unspecified)	none (no result: SMN2 splice enh)
CC(=O)Nc1ccc(S(=O)(=O)N2CCSC2c2ccc(C)cc2)cc1 (stereo unspecified)	ELG1 DNA repair 16µM
NNCc1cccc(O)c1	FLuc counter 2.7µM
Cc1ccc(S(=O)(=O)N2CCCC2c2cccnc2)cc1 (stereo unspecified)	none (no result: SMN2 splice enh)
CC1(C)CCC(C)(C)c2c1ccc(O)c2Cc1c(O)ccc2c1C(C)(C)CCC2(C)C	none (no result: ELG1 DNA repair, NPC1 promoter act, FLuc counter, ELG1 genotox, Rab9 promoter act)
CN(C)C(=O)Oc1ccnc2cc(Cl)ccc12	ELG1 DNA repair inconclusive, SMN2 splice enh inconclusive
Cc1ccc(C(=O)COC(=O)Cc2ccccc2)cc1	FLuc counter 0.95µM, ELG1 genotox inconclusive (no result: SMN2 splice enh)
O=C(NCc1ccc(Cl)cc1)C1CCN(C(=O)c2cnn(-c3ccccc3)c2-n2cccc2)CC1	none (no result: ELG1 DNA repair, NPC1 promoter act, ELG1 genotox, Rab9 promoter act)
O=S(=O)(c1ccccc1C(F)(F)F)N1CCN(c2ncnc3sccc23)CC1	ELG1 DNA repair 16µM (no result: NPC1 promoter act, FLuc counter, Rab9 promoter act, SMN2 splice enh)
CCCCCCOc1ccc(CN2CCN(CC)CC2)cc1	ELG1 DNA repair inconclusive, NPC1 promoter act 4µM, FLuc counter 9.5µM, ELG1 genotox 3.7µM, Rab9 promoter act 2.8µM
O=C(Cc1ccccc1)OCC(=O)c1ccc(F)cc1	ELG1 DNA repair inconclusive (no result: NPC1 promoter act, FLuc counter, Rab9 promoter act, SMN2 splice enh)
c1nc(N2CC2)c2cnn([C@@H]3CCCCO3)c2n1	none (no result: ELG1 DNA repair, NPC1 promoter act, FLuc counter, ELG1 genotox, Rab9 promoter act)
CCc1nn(CC(=O)N2CCN(Cc3ccc4c(c3)OCO4)CC2)c(=O)c2cc3occc3n12	ELG1 DNA repair 21µM
O=C(O)[C@H](Cc1cnc[nH]1)N1C(=O)c2ccccc2C1=O	none (no result: ELG1 DNA repair, NPC1 promoter act, FLuc counter, ELG1 genotox, Rab9 promoter act)
C=CC[C@@H](CC(=O)N(CCO)Cc1ccccc1)C(=O)NC[C@@H](OC(=O)[C@@H](CC=C)CC(=O)OC(C)(C)C)c1ccccc1	ELG1 DNA repair 21µM (no result: NPC1 promoter act, FLuc counter, Rab9 promoter act, SMN2 splice enh)
COc1ccc(C/C(=N\OC(C)=O)c2ccc(OC)cc2)cc1	ELG1 DNA repair inconclusive, FLuc counter 0.6µM (no result: SMN2 splice enh)
